Test results reported in PMC4552634, “A New Set of Chemical Starting Points with Plasmodium falciparum Transmission-Blocking Potential for Antimalarial Drug Discovery” (PLoS ONE, 2015).
Screen size: about 13,000 compounds; about 3,200 (25%) showed an effect of 50% or more. Some of the results follow.

These molecules were tested on P. falciparum stage V gametocytes. Conditions: 48 h, 5 µM; inhibitor.
Parameters: BacTiter-Glo ATP luminescence viability of purified stage V gametocytes in 384-well plates, per cent inhibition versus DMSO

Row | SMILES | % Inhibition [%]
1 | Cn1nc(C(F)(F)F)cc1-c1ccc(C(=O)NC2CCC(CN3CCC(c4c[nH]c5ccccc45)CC3)CC2)s1 (centres unmarked) [TCMDC-140355] | 118.2
2 | COc1cccc2cc(C(=O)N[C@@H](CC(C)C)C(=O)N[C@H](/C=N/NC(=O)Cc3cccnc3)CCc3ccccc3)oc12 [TCMDC-135634] | -9.897
3 | CC(C)CC(=O)Nc1cc(=O)[nH]c2nc(-c3ccccc3)nn12 [TCMDC-125475] | 3.79
4 | O=C(/C=C/c1ccc(Cl)c(Cl)c1)N1CCC(CCN2CCC(c3c[nH]c4cc5c(cc34)OCO5)CC2)CC1 [TCMDC-139836] | 55.11
5 | CCOc1ccc(C=CC(=O)Nc2ccc3nc(N4CCOCC4)cc(C)c3c2)cc1OC [TCMDC-124420] | -58.06
6 | FC(F)(F)c1cc(Nc2ccc(Oc3ccccc3)cc2)c2cc(-c3ccncc3)ccc2n1 [TCMDC-138549] | -36.95
7 | Cc1ccc(CON2C(N)=NC(N)=NC23CCCCC3)c2ccccc12 [TCMDC-131589] | 35.49
8 | C[C@H](N[C@H]1CCCc2c1[nH]c1ccc(Br)cc21)c1ccccc1 [TCMDC-138915] | -58.95
9 | O=C(Nc1ccc(OC2CCN(Cc3ccc(F)cc3)CC2)c(Cl)c1)c1ccsc1 [TCMDC-133745] | -5.727
10 | Cc1ccc(Cl)c2sc(N3CCN(C(=O)c4ccc([N+](=O)[O-])o4)CC3)nc12 [TCMDC-124311] | 95.54
11 | Cc1cc2nc(-c3ccc(SCC(=O)Nc4ccc5c(c4)OCCO5)nc3)[nH]c2cc1C [TCMDC-125353] | 21.88
12 | CCN1CCN(c2ccc(NC(=O)c3cc4c(C)nn(-c5ccccc5)c4s3)cc2C)CC1 [TCMDC-125105] | 8.854
13 | CN(C)Cc1cccc(-c2ccc3ccnc(N)c3c2)c1 [TCMDC-136795] | 100.3
14 | Cc1cc(NCCC(=O)NCCOc2ccccc2)nc(NCc2ccccc2C)n1 [TCMDC-134900] | 9.691
15 | CCOc1cc(C(=O)NCc2ccc(Cl)c(Cl)c2)ccc1-c1nc2ccc(Cl)cc2[nH]1 [TCMDC-140903] | 96.39
16 | NC(=O)c1cc2nc(NC3CCC3)nc(Nc3cccc4[nH]ncc34)c2[nH]1 [TCMDC-137005] | 21.61
17 | O=C(Nc1ccc(OC2CCN(Cc3ccccc3)CC2)c(Cl)c1)c1ccc(F)cc1 [TCMDC-133967] | 19.46
18 | O=C(NCCN1CCCc2ccccc21)C1CCN(c2nc(-c3ccc(Cl)cc3)no2)CC1 [TCMDC-125165] | 5.616
19 | O=C(Nc1cccc(-c2ccc(-c3nc4ccccc4[nH]3)cc2)c1)c1ccncc1 [TCMDC-136962] | -14.71
20 | CCC(C)NC(=O)CN1CN(c2ccccc2)C2(CCN(C(=O)c3ccc4ccccc4c3)CC2)C1=O (centres unmarked) [TCMDC-125174] | -36.87
21 | COc1ccc(NC(=O)C2c3ccccc3C(=O)N(CC(C)C)C2c2cccs2)cc1OC (centres unmarked) [TCMDC-125289] | 95.75
22 | Cc1cc(C)c(C)c(OCCCON2C(N)=NC(N)=NC2(C)C)c1C [TCMDC-131791] | -4.975
23 | Cc1ccc(/C=C/C(=O)NC2CCC(N3CCC(c4ccccc4C)CC3)CC2)cc1F (stereo not drawn) [TCMDC-133514] | -74.34

Row | SMILES | % Inhibition [%]
24 | N#Cc1cccc(NC(=O)Nc2ccc(-c3ccc(-c4nc5ccc(C(F)(F)F)cc5[nH]4)cc3)cc2)c1 [TCMDC-133190] | -5.798
25 | CCC(C)OC(=O)C1=C(C)NC2=C(C(=O)CC(c3ccc(OC)c(OC)c3)C2)C1c1ccc(C)o1 (centres unmarked) [TCMDC-123735] | 31.33
26 | Cc1ccc([S+]([O-])Cc2ccc(Cl)cc2)cc1 (centres unmarked) [TCMDC-131393] | 8.887
27 | CN1CCCN(c2ccnc3cc4c(cc23)N(C(=O)c2ccc(C(F)(F)F)cc2)CC4)CC1 [TCMDC-140243] | 67.52
28 | Nc1cccc(CNCc2ccc(-c3ccc(-c4nc5cc(C(F)(F)F)ccc5[nH]4)s3)cc2)c1.O=C(O)C(F)(F)F [TCMDC-132939] | -86.12
29 | O=C(Nc1ccc(OC2CCN(Cc3ccsc3)C2)c(Cl)c1)c1cccs1 (centres unmarked) [TCMDC-133948] | 17.98
30 | COc1ccc(CCNCCCCCNCCc2ccc(Cl)cc2)cc1OC [TCMDC-131269] | 103.7
31 | Cc1ccc2nc(/C=C/c3cccc4cc[nH]c34)[nH]c2c1 [TCMDC-138896] | 83.23
32 | O=C1Nc2cccc3c2C1(CCCCN1CCC(c2c(-c4ccccc4)[nH]c4ccccc24)CC1)CCC3 (centres unmarked) [TCMDC-140655] | 54.78
33 | O=C(Nc1ccc(-c2cccc(-c3nc4ccc(C(F)(F)F)cc4[nH]3)c2)cc1)Nc1ccc(Cl)c(Cl)c1 [TCMDC-133278] | -24.62
34 | O=C(Nc1ccc(Cl)cc1)Nc1ccc(OCC(O)CN2CCCCC2)cc1 (stereo not drawn) [TCMDC-123519] | 4.072
35 | c1ccc(-n2cncn2)cc1 [TCMDC-124291] | 2.88
36 | Cc1ccc2cc(NC(=O)CCCCCCCON3C(N)=NC(N)=NC34CCCCC4)ccc2n1 [TCMDC-140377] | 0.7997
37 | CS(=O)(=O)CCNCc1cccc(-c2cc3c(Nc4ccc(OCc5ccccc5)cc4)ncnc3cn2)c1 [TCMDC-138240] | 8.889
38 | COc1cc(Nc2nccc(N3CCC(NC(=O)c4cccc(C#N)c4)C3)n2)cc(OC)c1OC (centres unmarked) [TCMDC-133620] | 1.02
39 | CCc1cc2c3c(N)nc(N)nc3ccc2n1C(CC)CC [TCMDC-137309] | 2.246
40 | COc1cc(C=CC(=O)N2CCC3(CC2)CC(=O)c2ccccc2O3)cc(OC)c1OC [TCMDC-123541] | 7.005
41 | COc1ccc(-n2ccnc2SCC(=O)Nc2cc(C(F)(F)F)ccc2Cl)c(OC)c1 [TCMDC-123822] | 7.482
42 | O=C(Cn1c(SCc2cccc(F)c2F)cc(=O)c2ccccc21)N(Cc1ccc(-c2ccc(C(F)(F)F)cc2)cc1)C1CCN(CCO)CC1 [TCMDC-141705] | 107.3
43 | C/C=C/C=C/C1=NCCc2cc(OCCC)ccc21 [TCMDC-137442] | 112.8
44 | COc1ccc2nccc(NC(=O)C3(O)CCC(NCc4ccc5c(c4)NCCS5)CC3)c2n1 (centres unmarked) [TCMDC-141406] | 32.7
45 | Nc1ncc(-c2cn[nH]c2)cc1-c1nc2ncc(Cl)cc2[nH]1 [TCMDC-133562] | -10.74
46 | COCn1ccc2c3c(N)nc(N)nc3ccc21 [TCMDC-137505] | 0.2853

Row | SMILES | % Inhibition [%]
47 | CC(C)Nc1nc(NCCc2cnc[nH]2)nc(NCc2cccc3ccccc23)n1 [TCMDC-139736] | 1.941
48 | O=C(NCC1CC1)C1CCN(C(c2ccc(Cl)cc2)c2ccc(Cl)cc2)CC1 [TCMDC-135522] | -2.377
49 | Oc1ccc2c(c1NCC1CCCCC1)CCCC2 [TCMDC-138157] | -18.15
50 | Cc1cccc2nc(-c3ccc(-c4ccc(NC(=O)Nc5ccc(F)c(F)c5F)cc4)s3)[nH]c12 [TCMDC-133222] | -13.04
51 | CC(C)c1cn2c3c(cc(C(=O)N[C@@H](Cc4ccccc4)[C@H](O)CNC4CCOCC4)cc13)N(C)S(=O)(=O)CC2 [TCMDC-135535] | 2.441
52 | CS(=O)(=O)c1ccc(-c2cnc(N)c(-c3cccc(O)c3)c2)cc1 [TCMDC-133347] | 65.54
53 | COc1cc2nc(N3CCN(c4cc(C)ccc4C)CC3)nc(N)c2cc1OC [TCMDC-125298] | -12.09
54 | C=C[C@]1(C)C[C@@H](OC(=O)CNC[C@@H](O)CN2C[C@H](c3ccnc4ccc(OC)nc34)OC2=O)[C@]2(C)[C@H](C)CC[C@]3(CCC(=O)[C@H]32)[C@@H](C)[C@@H]1O [TCMDC-135366] | -2.122
55 | Cc1ccc(CCC(C)NCC(O)c2cccc(C(F)(F)F)c2)cc1 (centres unmarked) [TCMDC-131446] | 13.09
56 | CCN(CC)CCCNC(=O)/C(=C/C=C/c1cc2cc(Cl)c(Cl)cc2[nH]1)OC [TCMDC-139008] | 50.29
57 | Nc1cc(C=Cc2ccc(O)cc2)nc2ccccc12 [TCMDC-138973] | -27.13
58 | CO/C(=C\C=C\c1cc2cc(Cl)c(Cl)cc2[nH]1)C(=O)NCCCNCCN(C)c1ccccc1 [TCMDC-139496] | 56.16
59 | N#Cc1cccc(NC(=O)Nc2cccc(-c3ccc(-c4nc5ccc(C(F)(F)F)cc5[nH]4)cc3)c2)c1 [TCMDC-133191] | -49.97
60 | CN1CCN(Cc2cc3cc(NC(=O)/C=C/c4ccc(Cl)cc4)ccc3s2)CC1 [TCMDC-135631] | -73.77
61 | COc1ccc(CCCCN2C(=O)C(c3ccccc3)(c3ccccc3)N=C2N)cc1 [TCMDC-136522] | -62.46
62 | COc1ccc(-c2ccc(CNC(=O)c3ccc(C#N)cc3)c(F)c2)cc1CN1CCCN(C)CC1 [TCMDC-133368] | -37.75
63 | NC1=NC(c2ccccc2)(c2ccccc2)C(=O)N1Cc1ccccc1Br [TCMDC-136813] | -33.84
64 | O=C(NCCCCN1CCC(c2ccc3c(c2OC(=O)c2ccc(NC(=O)c4ccc(Cl)cc4)cc2)CCCC3)CC1)c1ccc(NC(=O)c2ccc(Cl)cc2)cc1 [TCMDC-138644] | 102.3
65 | CCCC[C@H](NC(=O)OC(C)(C)C)C(=O)Nc1ccc(Cc2ccc(NC(=O)[C@H](CCCC)NC(=O)OC(C)(C)C)cc2)cc1 [TCMDC-131870] | -71.66
66 | CCn1ccc2c3c(N)nc(N)nc3ccc21 [TCMDC-139864] | 0.4857
67 | O=C(Nc1ccc(OC2CCN(Cc3ccc(F)cc3)C2)c(Cl)c1)c1ccco1 (centres unmarked) [TCMDC-133761] | 61.05
68 | CCC1(C)N=C(N)N=C(N)N1c1ccccc1 (centres unmarked) [TCMDC-131294] | 1.322
